Laboratory results as given in PubChem BioAssay AID1508600 (Functional Genomics Laboratory (NCATS/FGL), 2020).
About 3,700 (7%) of roughly 53,000 sequences were called active. The entries come from a sample that favours actives as a whole. A number with no mark means an inactive call.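 The calls were made as follows: active = gene knockdowns whose robust z-score for IL-1 alpha signal is at least 2 or at most -2, so actives lie on both sides; inactive = the rest.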

Assay: Components of the Cytosolic LPS Sensing Pathway: Gene Identification via Genome-wide siRNA Screen;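 also: robust z of the log signal after scaling to non-targeting control siRNA wells of the plate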
Details: RAW264.7 macrophages, IL-1a HTRF, actives lie on both sides, screened at 100 nM (by protocol), cells primed 5 h with Pam3CSK4 first
Summary of the method: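 RAW264.7 mouse macrophages reverse-transfected with single siRNAs (100 nM final) for 48h, primed with Pam3CSK4 for 5 hours, then transfected with LipidA for 24 hour. Supernatant IL-1a read by HTRF; values normalized to negative-control median, log-transformed robust z-scores.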

| Sequence | z-score |
| --- | --- |
| GGCUCAAAGGAGGGUAGAGTT against Lcn8 | 3.18 (active) |
| GGAUGUGAAACAUGCUUUUTT against Olfr1030 | 0.536 |
| GGAUUUCCUGUUCUUUCUATT against Prmt5 | 0.168 |
| CCACAUCUUUGACGAGUACTT against Rgs16 | -0.145 |
| CGUACAACACGGAAACCUATT against Paqr5 | -0.448 |
| GCGGCCUCUUGAAUGAUUCTT against Ccndbp1 | 2.16 (active) |
| GGGCACUCAAGUGUAUGUCTT against Hpx | 0.224 |
| GAUCUCAAACAUUCUAUGCTT against Lce1c | -1.14 |
| GGCCCAAGAGAAUAUCCAGTT against Gm6460 | 0.281 |
| GCCUUGCCCUGACUAUGUUTT against Paqr3 | 0.0997 |
| GCGGCAAUUCAAAUGAGUCTT against Rnf14 | 1.2 |
| GACAAAACAAUUUCCUAUGTT against Olfr805 | -0.318 |
| GCUUAUCGAAUUCUUCUCCTT against Cnpy2 | 0.417 |
| CCCAGAAGGAUCUGCUCUUTT against Defa20 | -2.17 (active) |
| GGCUCCAAUAAAGUGCCUUTT against Elf3 | 1.46 |
| CGGUUAACUGGAAAGUGCGTT against Tmem132e | 2.99 (active) |
| GGUAUCAAAACAACAGUCCTT against Upk1b | -0.709 |
| GGACAAUGCUGUGACCUCUTT against Amn | -0.949 |
| GCAUACCUAGGAAAAAACUTT against Ednra | 0.524 |
| GGAUCUGGUUGGCAAGCAUTT against Krt33a | 2.87 (active) |
| GGAAAAGGUUAAACUUUGATT against Cenpc1 | 0.165 |
| GUUCUGCUUUUUGUCAUAUTT against Olfr1431 | -0.79 |

| Sequence | z-score |
| --- | --- |
| CCCUGUUAAGGAAUGCAAATT against Chil1 | 0.367 |
| GGAUGAGAAAUACUUUCGGTT against C8a | 0.126 |
| GCUGCAUAGACUCAUGGUUTT against Znrf1 | -0.408 |
| GGCUUUAACAUCAAAGCAATT against Mgarp | 0.0459 |
| GGACAAGUCAAUUUGUUGGTT against Zfp36l1 | 0.277 |
| GGUCCACAAUGGCAUCAUATT against Elf4 | 2.13 (active) |
| GGAUGGGUUUGAUCUUAAUTT against Il13ra2 | 0.519 |
| GGGUUGUUUGUCUUGUUCGTT against Rspo2 | 0.847 |
| CGAGCCUCUGUGAUAUCCATT against Cst11 | -2.69 (active) |
| GCCGUUACUGAGCUGAAAUTT against Allc | -0.866 |
| GGUGACUUGCUUUAGAAAATT against Tnfaip8l1 | 0.184 |
| CGGUGCACAACGUACCAAUTT against Srxn1 | -0.0189 |
| GGCCGAGAGUAUUUCUACATT against Efna5 | -0.254 |
| CCUUGAUCUACAUAGAACCTT against Olfr177 | 0.338 |
| GGUUCAGACAACUCAGUGGTT against Pbx1 | 0.813 |
| GGCAGAACACAGUUCGAUCTT against Tbcb | 0.165 |
| CGAUUGCUCUUAACCCUUGTT against Zfp597 | -0.233 |
| GGCUUUUCAGCAGGUUUAATT against Ube2g1 | 5.04 (active) |
| GGAAAUUCAAAAAGUGUGUTT against Aplf | -2.25 (active) |
| GCUUUAGGAAAUUUUGUGUTT against Ska3 | -1.05 |
| GGCUGAUGGAAGAAUAUGATT against Actn2 | -2.2 (active) |
| GCACUGAACUUUGUCGAUUTT against Fam122a | 0.325 |

| Sequence | z-score |
| --- | --- |
| GAAUGCUCUGAGACUUUUATT against Cd300c2 | -2.48 (active) |
| GGCGCAAAUACUUCUUCAUTT against Nrg1 | 0.533 |
| GCUACUAUGUGCCUGUGACTT against Oc90 | -2.21 (active) |
| GCUACAAGUGUUGCCUGAATT against Slit1 | 1.21 |
| GGUCAUCUCAGUACUACAATT against Dgat2 | 0.251 |
| GGUAUGGUUUCUAUAACAATT against Arsj | 0.814 |
| GGCACCCAUUCCUAAAAUGTT against Hmgn5 | -0.929 |
| GCCAACGAAAAAUGACCUCTT against Wnt2 | -0.046 |
| CCACUACAAUGUAGCGACGTT against C1qtnf9 | -2.24 (active) |
| CCUUUUGAGAGCUCCAGAUTT against Ptrh1 | -0.273 |
| GGGAGAUUGGAAACAAAAATT against Hsd3b4 | -0.935 |
| GGCAGCAUUAAAACUUAAGTT against Chtop | 2.71 (active) |
| GGAAGAGAUUUCUAAACUUTT against Mcoln2 | -1.93 |
| GGCCUACCACCUUCAGAAGTT against Rpl37 | 2.01 (active) |
| CCUUCAGUGGUUUGAACCGTT against Dnd1 | 2.59 (active) |
| CGACAUGUCAAAACUCACGTT against Zfp791 | 1.22 |
| GGCACAGAUGUUUUGAGAATT against Surf4 | -0.954 |
| CCUUAUUUUACGGAACUGCTT against Olfr1018 | 2.11 (active) |
| GGCAAACAUGAAUCUUACCTT against Cyth4 | -0.375 |
| GGGUCAACUACUCACACUGTT against Crhr2 | 0.78 |
| CCGAAAAUGGUUAGGACAUTT against Kynu | 1.44 |
| GGGCAAAUUAUGCUGUCAUTT against Tomm20 | -1.7 |

| Sequence | z-score |
| --- | --- |
| GGCCAAGAAUGAUCGUUCUTT against Gabrb3 | 0.00587 |
| GGCACUCCCUAAUGAACUCTT against Adck5 | 1.42 |
| CCGUGAAAAAAUUAAACAGTT against Slk | 0.338 |
| GGUCUGUCUCCAGAUUGCUTT against Olfr56 | -1.73 |
| GACAAGAACCCGGAUAAUATT against Dnajb2 | -0.229 |
| GGGACAACCUGGAUGACAUTT against Coq6 | -0.0644 |
| GGAUGGAAUGCAGAAACGATT against Pcp2 | -0.061 |
| GGACUCUCAGAAGAAUGAUTT against Hmmr | 2.98 (active) |
| GCUUGCUAGAGUGAUCUCGTT against Adsl | -0.331 |
| GGGAGUUUCCAGAUGUUUUTT against Gclm | 0.0729 |
| GGAGUUCAGCAACCUGUUGTT against Tmem97 | -2.08 (active) |
| GGGAUUUUGUGAUGUCCGCTT against Mmp23 | 0.422 |
| GGCGAGCAUCGCUAUUGACTT against Zcrb1 | 0.734 |
| CCACGAGAAGUGGAUAUUATT against Plcxd3 | -1.1 |
| GCUCGAGAGUACUGUAGGCTT against Kat8 | -2.41 (active) |
| GAAGAUUGGAUUUAAAGCCTT against Olfr667 | -0.891 |
| GGACGAGCUGUAUUUGAAUTT against Gsk3a | -0.663 |
| GGCUUCCUACCUAAGGCUUTT against Bora | -0.924 |
| CCGACCAGAAGCUUUAAAGTT against Msrb1 | 1.05 |
| CCUGGAGAGUGAUACGUUCTT against Serpina1f | -0.228 |
| GGAAACCAUCAUGAAGAAATT against Siae | -0.127 |
| GGGUUACCUCCUGACUGUUTT against Olfr930 | -1.9 |

| Sequence | z-score |
| --- | --- |
| GGAAGCAAAAUAAAGAAACTT against Myo1e | 0.109 |
| CCUCAUCCUUAGUUGUUUUTT against Ift88 | -0.15 |
| CCUACUCCACGGGUAUUUUTT against 1700065D16Rik | -0.331 |
| GGGAAAGUGUGUAAUAAAUTT against Egflam | -0.774 |
| GCUAUCUAGAGCCAAGAGCTT against Bahcc1 | 2.27 (active) |
| GGUUGGACUGACUAUCCAUTT against Olfr984 | 1.02 |
| GGUAAAUUACUCUGAUCAATT against Gpr61 | -0.593 |
| CCAGUGUUGGUAACAAUAUTT against Stat4 | 0.0489 |
| GCCGUAGGUUAGAGAAUCGTT against Nxnl1 | -0.348 |
| GGAGGAAAUACAUGAUAAATT against Strap | -0.159 |
| CCCAUAACAUUGGUGAUUATT against Vmn1r235 | -0.205 |
| GGUGGAGUUAGAAAACUACTT against BC048679 | -0.341 |
| GGACAAUGCCCUGUAUCAGTT against Clic3 | -0.822 |
| GGUUGACUCUACAAAAUACTT against Muc5b | -0.656 |
| GGAGAUUCUGUGCAAUGCATT against Dnajc12 | -0.0758 |
| GCAAGACUGAAAAUCCUGATT against Timm8a2 | -1.2 |
| GGAAAGAGGGAAACUAAUUTT against Abhd17a | -0.694 |
| GCAGAAGUCUCGUAUCCAGTT against Arl6ip4 | 0.337 |
| GCAGUGAUCAGGUAAUGAATT against Igf2 | 0.431 |
| GGAACUAAUGUGCAGGAGGTT against Suclg2 | 0.459 |
